The antibiotic and cytotoxicity screens of Wong et al. (2023)
The campaign covered roughly 39,000 compounds. About 1,500 (3.8%) were called active. Shown is part of a subset that was picked to be rich in actives.

Tested on: HSkMC (human skeletal muscle cells)
Test: cytotoxicity call (relative viability < 0.9)
Conditions: 10 µM

Structure (SMILES) | cytotoxicity call
CC(C)(C)S(=O)N1Cc2cc(C(=O)NCc3ccc(Oc4ccccc4)cc3)nc(-c3cccc(C#CCC4CCCC4)c3)c2[C@@H]1CCO (some centres not stated) | active
Cc1ccc(C(=O)Nc2cccc(C(F)(F)F)c2)cc1Nc1nc(-c2cccnc2)nc2c1cnn2C | inactive
C[C@@H]1CN([C@H](C)CO)C(=O)Cc2cc(NC(=O)CCCCCC(=O)Nc3ccccc3N)ccc2O[C@@H]1CN(C)Cc1ccc(Cl)c(Cl)c1 | inactive
C[C@@H]1CN([C@H](C)CO)C(=O)c2cccc(NC(=O)NC3CCCCC3)c2O[C@H]1CN(C)Cc1ccc(C(F)(F)F)cc1 | inactive
C[C@H]1CN([C@@H](C)CO)C(=O)c2c(c3ccccc3n2C)-c2ccccc2CO[C@H]1CN(C)C(=O)Nc1cccc(C(F)(F)F)c1 | inactive
C[C@@H]1CN([C@@H](C)CO)C(=O)Cc2cc(NC(=O)Nc3ccccc3)ccc2O[C@@H]1CN(C)Cc1ccc(-c2ccccc2)cc1 | inactive
C[C@H]1CN([C@@H](C)CO)C(=O)Cc2cc(NC(=O)Nc3ccc(C(F)(F)F)cc3)ccc2O[C@@H]1CN(C)Cc1ccc(-c2ccccc2)cc1 | active
CCNC(=O)c1cc2c(c(-c3cccc(-c4cccc(F)c4)c3)n1)[C@@H](CCO)N([S@](=O)C(C)(C)C)C2 | inactive
C[C@@H]1CCCCO[C@H](CN(C)Cc2ccc(Cl)c(Cl)c2)[C@H](C)CN([C@@H](C)CO)C(=O)c2cc(NS(C)(=O)=O)ccc2O1 | inactive
COc1ccccc1CNC(=O)C[C@H]1C[C@@H]2c3cc(NC(=O)c4cccnc4)ccc3O[C@@H]2[C@H](CO)O1 | inactive
COc1ccc2c3c([nH]c2c1)[C@H](CO)N(C[C@]13CN(Cc2cc(on2)-c2ccccc2)C1)C(=O)Nc1ccc(cc1)F | active
C[C@@H]1CN([C@H](C)CO)C(=O)c2cc(-c3cccc(C#N)c3)cnc2O[C@H]1CN(C)C(=O)c1cnccn1 | inactive
O=C(C[C@@H]1CC[C@H](NC(=O)CN2CCOCC2)[C@@H](CO)O1)NCc1cccc(F)c1 | inactive
Cc1cc(-c2cccs2)cc(C)n1 | inactive
C[C@@H]1CN([C@H](C)CO)C(=O)Cc2cc(NC(=O)Nc3ccccc3)ccc2O[C@H]1CN(C)S(=O)(=O)c1cn(C)cn1 | inactive
CC(C)=C[C@H]1[C@@H](c2nc3cc(Br)ccc3o2)C1(C)C | inactive
O=C(C[C@@H]1CC=CC[C@@H](Cc2ccc(F)cc2)C(=O)OC[C@H](Cc2c[nH]c3ccccc23)NC1=O)NCCO | inactive
C[C@@H]1CN([C@H](C)CO)C(=O)Cc2cc(NC(=O)Nc3ccccc3)ccc2O[C@@H]1CN(C)C(=O)Nc1cccc2ccccc12 | inactive
CN1CCN(C(=O)C[C@H]2C=C[C@H](NC(=O)Nc3ccccc3F)[C@@H](CO)O2)CC1 | inactive
COc1ccc(S(=O)(=O)N[C@@H]2C=C[C@H](CC(=O)N3CCC(Cc4ccccc4)CC3)O[C@@H]2CO)cc1 | inactive
O=C(C1=C[C@@H](c2ccc3c(c2)OCO3)C[C@@H](OCCCCO)O1)N1CCN(Cc2ccc3c(c2)OCO3)CC1 | inactive
O=C(O)c1ccoc1 | inactive
C[C@H](CO)N1C[C@H](C)[C@@H](CN(C)S(=O)(=O)c2cccs2)Oc2c(NS(=O)(=O)c3cn(C)cn3)cccc2C1=O | inactive

Structure (SMILES) | cytotoxicity call
COc1ccc2c3c([nH]c2c1)[C@@H](CO)N(C[C@]13CCN(CC1)CC1CCCCC1)C(=O)Nc1cccc(c1)F | active
C[C@H](CO)N1C[C@H](C)[C@H](CN(C)Cc2ccc(C(=O)O)cc2)Oc2ccc(NC(=O)c3ccncc3)cc2CC1=O | inactive
COc1ccc2[nH]cc(CCNC(C)=O)c2c1 | inactive
C[C@@H]1CN([C@@H](C)CO)C(=O)c2cccc(NC(=O)c3nc4ccccc4s3)c2O[C@H]1CN(C)C(=O)Nc1ccc(C(F)(F)F)cc1 | inactive
COc1ccc(S(=O)(=O)Nc2ccc3c(c2)CC(=O)N([C@@H](C)CO)C[C@H](C)[C@H](CN(C)Cc2ccc(-c4ccccc4)cc2)O3)cc1 | active
C[C@@H]1CCCCO[C@@H](CN(C)S(=O)(=O)c2cn(C)cn2)[C@@H](C)CN([C@@H](C)CO)C(=O)c2cc(NC(=O)Nc3ccc(C(F)(F)F)cc3)ccc2O1 | inactive
C[C@H](CO)N1C[C@H](C)[C@H](CN(C)S(=O)(=O)c2ccccc2)OCCCC[C@H](C)Oc2ccc(NC(=O)NC3CCCCC3)cc2C1=O | inactive
COc1ccc2c3c(n(c2c1)C)[C@H](CO)N(CC1CCOCC1)C[C@]13CCN(CC1)C(=O)c1cnccn1 | inactive
C[C@@H]1CN([C@H](C)CO)C(=O)c2cc(NC(=O)Nc3ccc(C(F)(F)F)cc3)ccc2O[C@@H](C)CCCCO[C@H]1CN(C)Cc1ccc(Cl)c(Cl)c1 | inactive
COc1ccc(S(=O)(=O)Nc2ccc3c(c2)C(=O)N([C@@H](C)CO)C[C@H](C)[C@@H](CN(C)Cc2ccc(C(F)(F)F)cc2)OCCCC[C@@H](C)O3)cc1 | inactive
Cc1noc(C)c1NC(=O)Nc1ccc2c(c1)C(=O)N([C@@H](C)CO)C[C@@H](C)[C@@H](CN(C)C(=O)C1CCCCC1)OCCCC[C@H](C)O2 | inactive
O=C1CN(S(=O)(=O)Cc2ccccc2)C[C@@H]2[C@@H](c3ccc(C#Cc4ccc(F)cc4)cc3)[C@H](CO)N12 | inactive
C[C@H](CO)N1C[C@H](C)[C@@H](CN(C)C(=O)c2cnccn2)Oc2ncc(C#CCC3CCCC3)cc2C1=O | inactive
C[C@H]1CCCCO[C@H](CN(C)Cc2ccc3c(c2)OCO3)[C@@H](C)CN([C@@H](C)CO)C(=O)c2cc(NC(=O)Nc3ccc(C(F)(F)F)cc3)ccc2O1 | active
C[C@@H]1CN([C@H](C)CO)C(=O)c2cc(NC(=O)Nc3cccc4ccccc34)ccc2O[C@@H](C)CCCCO[C@@H]1CN(C)CC1CCCCC1 | active
CC(C)(C)c1ccc(C(O)CCCN2CCC(C(O)(c3ccccc3)c3ccccc3)CC2)cc1 (configuration not stated) | active
COc1cccc2c1C(=O)c1c(O)c3c(c(O)c1C2=O)CC(O)(C(C)=O)CC3OC1CC(N)C(O)C(C)O1.Cl (configuration not stated) | inactive
C[C@H](CO)N1C[C@H](C)[C@@H](CN(C)Cc2ccc3c(c2)OCO3)Oc2ccc(NC(=O)Nc3ccc(C(F)(F)F)cc3)cc2CC1=O | active
C[C@H](CO)N1C[C@H](C)[C@@H](CN(C)S(=O)(=O)c2ccccc2)Oc2ncc(C#Cc3ccccc3F)cc2C1=O | inactive
COC(=O)c1c(CC[C@@H](CO)NC(=O)N[C@H](Cn2cc(-c3ccccc3C)nn2)C(C)C)oc(C(C)=O)c1C(=O)OC | inactive
CC(C)NC(=O)N[C@H]1C=C[C@@H](CC(=O)NCCN2CCCC2)O[C@H]1CO | inactive
C[C@@H]1CCCCO[C@H](CN(C)CC2CC2)[C@H](C)CN([C@@H](C)CO)C(=O)c2cc(NC(=O)Nc3ccc(C(F)(F)F)cc3)ccc2O1 | active
COC(=O)[C@@H](Cc1ccccc1)N[C@H](/C=C/C1CC1)[C@@H](O)CCn1cc(-c2ccc(C(=O)NO)cc2)nn1 | inactive

Structure (SMILES) | cytotoxicity call
C=CCN1C(=O)[C@]2(O[C@H](CCO)[C@@H]([Si](C)(C)c3ccc(OC)cc3)[C@@H]2C)c2cc(N(C=O)c3ccccc3)ccc21 | active
Cn1ncc2c1CCCC2=O | inactive
Cc1ccc(S(=O)(=O)Nc2ccc3c(c2)C(=O)N([C@@H](C)CO)C[C@@H](C)[C@H](CN(C)Cc2ccc(-c4ccccc4)cc2)O3)cc1 | inactive
COc1ccc(S(=O)(=O)Nc2ccc3c(c2)CC(=O)N([C@H](C)CO)C[C@@H](C)[C@@H](CN(C)Cc2ccc(Cl)c(Cl)c2)O3)cc1 | active
C[C@@H]1CCCCO[C@@H](CN(C)Cc2ccc3c(c2)OCO3)[C@@H](C)CN([C@H](C)CO)C(=O)c2cc(NC(=O)Nc3ccc(C(F)(F)F)cc3)ccc2O1 | inactive
C[C@@H]1CCCCO[C@@H](CN(C)Cc2ccc(Cl)c(Cl)c2)[C@@H](C)CN([C@@H](C)CO)C(=O)c2cc(NC(=O)Nc3ccc(F)cc3)ccc2O1 | inactive
O=C(CS)NCCCCCNC(=O)[C@@H]1C[C@@H]2C(=O)N[C@@H](Cc3ccccc3)C(=O)N2[C@@H]1c1ccc(O)cc1 | inactive
C[C@H](CO)N1C[C@H](C)[C@@H](CN(C)C(=O)Nc2cccc3ccccc23)OCCCC[C@H](C)Oc2ccc(NS(=O)(=O)c3cccs3)cc2C1=O | active
C[C@H]1CN([C@@H](C)CO)C(=O)c2cccc(NC(=O)CCCCCC(=O)Nc3ccccc3N)c2O[C@@H]1CN(C)Cc1ccc(C(F)(F)F)cc1 | inactive
C[C@@H]1CN([C@H](C)CO)C(=O)c2cccc(NC(=O)Nc3ccc(C(F)(F)F)cc3)c2O[C@@H]1CN(C)C(=O)Nc1cccc2ccccc12 | active
NC(=O)[C@H]1[C@@H]2C(=O)O[C@@H](c3ccccc3)[C@@H](c3ccccc3)N2[C@@H](c2ccccc2OCCO)[C@]12C(=O)Nc1ccc(C#CC3=CCCCC3)cc12 | active
C[C@@H]1CN([C@H](C)CO)C(=O)Cc2cc(NC(=O)Nc3ccc(F)cc3)ccc2O[C@H]1CN(C)CC1CCCCC1 | inactive
C[C@H](CO)N1C[C@H](C)[C@@H](CN(C)C(=O)Nc2ccc(F)cc2)OCCCC[C@H](C)Oc2ccc(NS(=O)(=O)c3cccs3)cc2C1=O | inactive
CN1CCN(C)C2(CCN(C(=O)c3ccn[nH]3)CC2)C1=O | inactive
Cc1noc(C)c1NC(=O)N(C)C[C@@H]1Oc2ccc(NS(=O)(=O)c3cccs3)cc2CC(=O)N([C@@H](C)CO)C[C@H]1C | inactive
C[C@@H]1CCCCO[C@@H](CN(C)Cc2ccccc2)[C@H](C)CN([C@@H](C)CO)C(=O)c2cc(NC(=O)Nc3ccc(C(F)(F)F)cc3)ccc2O1 | inactive
CCOC(=O)c1c(CN2CCN(Cc3ccccc3)CC2)n(-c2ccccc2)c2cc(Br)c(OC)cc12 | inactive
COc1ccc2c3c([nH]c2c1)[C@@H](CO)N(C[C@]13CCN(CC1)Cc1nccs1)C(=O)C1CCOCC1 | inactive
C[C@@H]1CCCCO[C@H](CN(C)C(=O)Nc2ccc(F)cc2)[C@H](C)CN([C@@H](C)CO)C(=O)c2cc(NC(=O)NC3CCCCC3)ccc2O1 | inactive
C[C@H](CO)N1C[C@H](C)[C@H](CN(C)Cc2ccc(C(F)(F)F)cc2)Oc2ccc(NC(=O)CCCCCC(=O)Nc3ccccc3N)cc2CC1=O | inactive
Cc1noc(C)c1NC(=O)Nc1ccc2c(c1)C(=O)N([C@@H](C)CO)C[C@H](C)[C@@H](CN(C)Cc1ccncc1)OCCCC[C@@H](C)O2 | inactive
